This is an account of results in PMC8159961, “Exploring protein hotspots by optimized fragment pharmacophores” (Nature Communications, 2021).

The target of this assay is thrombin (human, UniProt P00734). The experiment in a line: primary screen, binary call; higher = more effect of the substance. The note with it: 200 µM. The arrangement: screenings were carried out in duplicate in one independent experiment. On the procedure:
Protease inhibitory assays were performed in transparent microtiter plates in a final volume of 200 µL with the use of chromogenic substrates. The reaction rates in the absence and in the presence of the inhibitor were measured; screenings were carried out in duplicate in one independent experiment and Ki values were determined in triplicate in two independent experiments.
On to `COc1ccc(C2=CCNCC2)cc1`, for which the Thrombin was 0 (inactive).
Regarding `Nc1ccc(-c2ccccc2)cc1C(=O)O`, the Thrombin was 0 (inactive).
With `Fc1ccc(CC2CCCNC2)cc1` (centres unmarked) the figure was 0 (inactive); with `O=C(O)c1cccc(Nc2ncccn2)c1`, 0 (inactive).
With `O=C1CCN(c2ccncc2)CC1` the figure was 0 (inactive); with `CS(=O)(=O)c1ccc(OC(F)(F)F)cc1`, 0 (inactive); with `NC(c1ccccc1)c1ccccc1`, 0 (inactive).
As to `COc1cccc(NC2=NCCCCC2)c1`, the Thrombin was 0 (inactive).
Turning to `CCc1nccn1CC(=O)O`, the Thrombin is 0 (inactive).
`Oc1nnc(-c2ccccc2)o1`: the Thrombin was 0 (inactive).
On to `O=C(O)c1cnc(-c2ccccc2)s1`, for which the Thrombin is 1 (active).
